Measured values as given in PubChem BioAssay (NCI).
This is part of a sample that, as a whole, favours compounds with a hit. Of some 79,000 tested, about 15% had one in any assay. Calls of active or inactive are those of the source. Rule as the data show it: active = growth inhibition above about 70%; inactive = the rest.

Tests used:
[1] = NCI Yeast Anticancer Drug Screen. Data for the rad52 strain (AID 147);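 also: 0% = growth of vehicle-treated control cultures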; settings: S. cerevisiae rad52 mutant growth inhibition, active compounds read high
Method in brief: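 Measured: yeast growth inhibition. System: strain with a defined DNA damage repair alteration. Reference: vehicle-treated control cultures.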

[2] = NCI Yeast Anticancer Drug Screen. Data for the wt1 strain (AID 149);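 also: 0% = growth of vehicle-treated wt1 cultures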; settings: S. cerevisiae wt1 strain (SPY 50644) growth inhibition, active compounds read high
Method in brief: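 Using yeast strain wt1, compound-induced growth inhibition was determined against vehicle-treated cultures.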

[3] = NCI Yeast Anticancer Drug Screen. Data for the rad50EPP+ strain (AID 151);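 also: 0% = growth of vehicle-treated control cultures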; settings: S. cerevisiae rad50 mutant strain, active compounds read high
Method in brief: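 One strain with a rad50 alteration (rad50EPP+) was compound-treated, its growth then compared to that of vehicle controls.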

[4] = NCI Yeast Anticancer Drug Screen. Data for the rad50 strain (AID 155);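 also: 0% = growth of vehicle-only cultures of the same strain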; settings: S. cerevisiae rad50 strain growth inhibition, active compounds read high
Method in brief: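 Relative growth inhibition (compound vs vehicle) was measured in yeast with a defined repair-gene alteration.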

[5] = NCI Yeast Anticancer Drug Screen. Data for the mec2-1 strain (AID 157); settings: S. cerevisiae mec2-1 strain, active compounds read high
Method in brief: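 Test agents were screened against the mec2-1 yeast strain, with defined DNA repair or cell cycle alteration. Growth was scored as inhibition against vehicle-only controls.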

[6] = NCI Yeast Anticancer Drug Screen. Data for the rad14 strain (AID 159);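 also: 0% = growth of vehicle-treated control cultures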; settings: S. cerevisiae rad14 strain growth inhibition, active compounds read high
Method in brief: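 Screen for anticancer potential: a yeast strain altered in DNA damage repair is grown with compound, and reduced growth is quantified against vehicle controls.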

[7] = NCI Yeast Anticancer Drug Screen. Data for the CLN2oe strain (AID 163);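 also: 0% = growth of vehicle-only control cultures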; settings: S. cerevisiae CLN2oe strain, active compounds read high
Method in brief: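 Here, growth inhibition in a cell-cycle-altered yeast strain after compound exposure was quantified against vehicle control growth.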

[8] = NCI Yeast Anticancer Drug Screen. Data for the cln2 rad14 strain (AID 165);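 also: 0% = growth equal to vehicle treated cultures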; settings: S. cerevisiae cln2 rad14 strain, active compounds read high
Method in brief: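 Growth of compound-exposed yeast (cln2 rad14 genotype) measured and expressed as inhibition relative to vehicle.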

[9] = NCI Yeast Anticancer Drug Screen. Data for the bub3 strain (AID 167); settings: S. cerevisiae bub3 mutant strain, active compounds read high
Method in brief: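 Screening used yeast with an engineered genetic alteration affecting cell cycle control. Compound-exposed cultures were compared with vehicle cultures, and reduced growth was taken as inhibition.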

[10] = NCI Yeast Anticancer Drug Screen. Data for the wt2 strain (AID 169);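 also: 0% = growth of vehicle-treated yeast cultures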; settings: S. cerevisiae wt2 strain growth inhibition, active compounds read high
Method in brief: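 Genetically defined yeast strains from a DNA-repair/cell-cycle panel were used. Compound-exposed yeast growth was measured, and the inhibition was calculated relative to vehicle treatment.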

[11] = NCI Yeast Anticancer Drug Screen. Data for the mlh1 strain (AID 171);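 also: 0% = growth of vehicle-treated control cultures of the same strain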; settings: S. cerevisiae mlh1 strain growth inhibition, active compounds read high
Method in brief: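 Here the genetically defined yeast mutant is grown with each compound, and the extent to which its growth falls below that of vehicle-exposed cells is reported.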

[12] = NCI Yeast Anticancer Drug Screen. Data for the sgs1 strain (AID 173);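 also: 0% = growth of vehicle-only control cultures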; settings: S. cerevisiae sgs1 mutant, active compounds read high
Method in brief: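 Relative growth inhibition, referenced to vehicle, was determined in a yeast strain with a defined alteration affecting DNA damage repair or cell cycle control after compound exposure.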

[13] = NCI Yeast Anticancer Drug Screen. Data for the mlh1 rad18 strain (AID 175); settings: S. cerevisiae mlh1 rad18 strain growth inhibition, active compounds read high
Method in brief: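 In this whole-cell yeast screen, a strain with altered DNA damage repair is challenged with compound, and its growth is measured against matched vehicle-treated controls.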

[14] = NCI Yeast Anticancer Drug Screen. Data for the rad18 strain (AID 177); settings: S. cerevisiae rad18 mutant growth inhibition, active compounds read high
Method in brief: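 Screen uses a yeast strain with a defined lesion in DNA damage repair; compound effect is read as loss of growth compared to untreated vehicle cultures.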

[15] = NCI Yeast Anticancer Drug Screen. Data for the sgs1 mgt1 strain (AID 161);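 also: 0% = growth of cultures given vehicle only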; settings: S. cerevisiae sgs1 mgt1 strain, active compounds read high
Method in brief: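 Inhibition of yeast growth, normalised to vehicle-treated controls, is reported for a strain bearing genetic alterations in DNA damage repair.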

[16] = at 5.0 µM (retest, dose inferred, filed as 0.5)
[17] = at 50.0 µM (retest, dose inferred, filed as 5.0)

Measured: growth inhibition

CCOC(=O)CNC(=O)c1[nH]cnc1/N=N/N(C)C
active: [1]; at 100.0 µM 98% | [2]; at 100.0 µM 98% | [4]; at 50.0 µM 89.6% | [4]; at 100.0 µM 97% | [5]; at 50.0 µM 90.3% | [5]; at 100.0 µM 98% | [6]; at 100.0 µM 97% | [7]; at 100.0 µM 98% | [8]; at 50.0 µM 90.5% | [9]; [17] 96% | [9]; at 50.0 µM 91.4% | [9]; at 100.0 µM 98% | [10]; at 100.0 µM 97% | [11]; at 100.0 µM 98% | [12]; at 100.0 µM 98% | [13]; at 50.0 µM 71.5% | [14]; at 100.0 µM 98%
inactive: [1]; at 1.2 µM -12% | [1]; at 3.7 µM -11% | [1]; at 11.0 µM -12% | [1]; at 33.0 µM 6% | [2]; at 1.2 µM 8% | [2]; at 3.7 µM 9% | [2]; at 11.0 µM 12% | [2]; at 33.0 µM 12% | [3]; at 1.2 µM -23% | [3]; at 3.7 µM -21% | [3]; at 11.0 µM -21% | [3]; at 33.0 µM -30% | [3]; at 100.0 µM -13% | [4]; at 1.2 µM -5% | [4]; at 3.7 µM 4% | [4]; [16] -10% | [4]; at 11.0 µM 2% | [4]; at 33.0 µM 5% | [4]; [17] 7% | [5]; at 1.2 µM -8% | [5]; at 3.7 µM -10% | [5]; [16] -7% | [5]; at 11.0 µM -8% | [5]; at 33.0 µM -6% | [5]; [17] -17% | [6]; at 1.2 µM 2% | [6]; at 3.7 µM 2% | [6]; at 11.0 µM 1% | [6]; at 33.0 µM 1% | [7]; at 1.2 µM 26% | [7]; at 3.7 µM 23% | [7]; at 11.0 µM 17% | [7]; at 33.0 µM 44% | [8]; [16] -1% | [8]; [17] 35% | [9]; at 1.2 µM 22% | [9]; at 3.7 µM 31% | [9]; [16] 3% | [9]; at 11.0 µM 29% | [9]; at 33.0 µM 62% | [10]; at 1.2 µM -2% | [10]; at 3.7 µM 1% | [10]; at 11.0 µM 0% | [10]; at 33.0 µM 1% | [11]; at 1.2 µM 13% | [11]; at 3.7 µM 5% | [11]; at 11.0 µM 4% | [11]; at 33.0 µM 2% | [12]; at 1.2 µM 10% | [12]; at 3.7 µM 1% | [12]; at 11.0 µM -2% | [12]; at 33.0 µM 9% | [13]; [16] -30% | [13]; [17] 59% | [14]; at 1.2 µM 0% | [14]; at 3.7 µM -11% | [14]; at 11.0 µM -13% | [14]; at 33.0 µM -3%

OCCN(CCO)c1ccc2c(c1)Cc1ccccc1-2
active: [15]; [17] 71% | [12]; at 100.0 µM 76% | [13]; [17] 84% | [13]; at 50.0 µM 77.4%
inactive: [1]; at 1.2 µM -9% | [1]; at 3.7 µM -15% | [1]; at 11.0 µM 3% | [1]; at 33.0 µM 20% | [1]; at 100.0 µM 43% | [2]; at 1.2 µM 0% | [2]; at 3.7 µM 5% | [2]; at 11.0 µM 6% | [2]; at 33.0 µM 6% | [2]; at 100.0 µM 17% | [3]; at 1.2 µM -6% | [3]; at 3.7 µM -3% | [3]; at 11.0 µM 17% | [3]; at 33.0 µM 43% | [3]; at 100.0 µM 53% | [4]; at 1.2 µM -12% | [4]; at 3.7 µM -15% | [4]; [16] 13% | [4]; at 11.0 µM -13% | [4]; at 33.0 µM 34% | [4]; [17] 48% | [4]; at 50.0 µM 34.1% | [4]; at 100.0 µM 65% | [5]; at 1.2 µM -3% | [5]; at 3.7 µM -4% | [5]; [16] 1% | [5]; at 11.0 µM -4% | [5]; at 33.0 µM -7% | [5]; [17] 12% | [5]; at 50.0 µM -11.8% | [5]; at 100.0 µM 1% | [6]; at 1.2 µM 3% | [6]; at 3.7 µM -4% | [6]; at 11.0 µM 23% | [6]; at 33.0 µM 15% | [6]; at 100.0 µM 31% | [15]; [16] 8% | [15]; at 50.0 µM 52.2% | [7]; at 1.2 µM -9% | [7]; at 3.7 µM -8% | [7]; at 11.0 µM -16% | [7]; at 33.0 µM -11% | [7]; at 100.0 µM -7% | [9]; at 1.2 µM -9% | [9]; at 3.7 µM -8% | [9]; [16] 2% | [9]; at 11.0 µM -13% | [9]; at 33.0 µM -13% | [9]; [17] 27% | [9]; at 50.0 µM 10.4% | [9]; at 100.0 µM 1% | [10]; at 1.2 µM 5% | [10]; at 3.7 µM 9% | [10]; at 11.0 µM 14% | [10]; at 33.0 µM 29% | [10]; at 100.0 µM 45% | [11]; at 1.2 µM -13% | [11]; at 3.7 µM -7% | [11]; at 11.0 µM -6% | [11]; at 33.0 µM -6% | [11]; at 100.0 µM 26% | [12]; at 1.2 µM -14% | [12]; at 3.7 µM -10% | [12]; at 11.0 µM 13% | [12]; at 33.0 µM 44% | [13]; [16] 23%

CCCCC(CC)C(=O)Oc1ccc(C(=O)c2ccccc2)c(O)c1 (stereo not drawn)
inactive: [1]; at 1.2 µM 4% | [1]; at 3.7 µM 3% | [1]; at 11.0 µM 6% | [1]; at 33.0 µM 61% | [2]; at 1.2 µM -13% | [2]; at 3.7 µM -17% | [2]; at 11.0 µM -15% | [2]; at 33.0 µM 37% | [3]; at 1.2 µM 8% | [3]; at 3.7 µM 13% | [3]; at 11.0 µM 20% | [3]; at 33.0 µM 54% | [4]; at 1.2 µM 7% | [4]; at 3.7 µM 4% | [4]; [16] 50% | [4]; at 11.0 µM 15% | [4]; at 33.0 µM 56% | [5]; at 1.2 µM 10% | [5]; at 3.7 µM 15% | [5]; [16] 53% | [5]; at 11.0 µM 19% | [5]; at 33.0 µM 61% | [6]; at 1.2 µM -5% | [6]; at 3.7 µM -6% | [6]; at 11.0 µM -8% | [6]; at 33.0 µM 29% | [15]; [16] -32% | [7]; at 1.2 µM 0% | [7]; at 3.7 µM 17% | [7]; at 11.0 µM 19% | [7]; at 33.0 µM 50% | [8]; [16] 48% | [8]; at 50.0 µM 65% | [9]; at 1.2 µM 21% | [9]; at 3.7 µM 27% | [9]; [16] -1% | [9]; at 11.0 µM 32% | [9]; at 33.0 µM 69% | [12]; at 1.2 µM 10% | [12]; at 3.7 µM 9% | [12]; at 11.0 µM 20% | [12]; at 33.0 µM 63% | [13]; [16] 38% | [13]; at 50.0 µM 69.3% | [14]; at 1.2 µM -4% | [14]; at 3.7 µM 0% | [14]; at 11.0 µM 17% | [14]; at 33.0 µM 53%
active: [1]; at 100.0 µM 98% | [2]; at 100.0 µM 98% | [3]; at 100.0 µM 88% | [4]; [17] 76% | [4]; at 50.0 µM 74.9% | [4]; at 100.0 µM 96% | [5]; [17] 79% | [5]; at 50.0 µM 75.2% | [5]; at 100.0 µM 98% | [6]; at 100.0 µM 97% | [15]; [17] 91% | [15]; at 50.0 µM 82% | [7]; at 100.0 µM 97% | [8]; [17] 88% | [9]; [17] 89% | [9]; at 50.0 µM 73% | [9]; at 100.0 µM 98% | [12]; at 100.0 µM 97% | [13]; [17] 77% | [14]; at 100.0 µM 97%
